Inconclusive results are not listed. Active and inactive are the calls of the source. Unless noted, no rule for the calls is given here.

These results are taken from PubChem BioAssay (NCATS).

A short description of experiment [1]: qHTS profiling of the MIPE4 collection as inhibitors of Plasmodium falciparum (3D7) proliferation (AID 743344).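 Also: scaled between DMSO vehicle wells and 0.29 µM artemisinin as full inhibition.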 Conditions: P. falciparum 3D7 in erythrocytes, SYBR Green DNA fluorescence, 72 h; at 28.5 µM unless noted. In short, it runs like this:
(§1)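 Parasite DNA was quantified by SYBR Green I fluorescence (ex 485, em 535 nm) after overnight lysis in saponin/Triton buffer at room temperature. Cultures at 0.3% parasitemia and 2.5% hematocrit were first exposed to compound for 72 h at 37 C; signals were normalised to artemisinin (0.29 uM) and vehicle wells.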

The nature of experiment [2]: qHTS profiling of the MIPE4 collection as inhibitors of Plasmodium falciparum (DD2) proliferation (AID 743345). The settings on record: P. falciparum Dd2 in erythrocytes, SYBR Green DNA, 72 h; at 28.5 µM unless noted. In short, it runs like this:
as §1

Experiment [3] is described as follows: qHTS profiling of the MIPE4 collection as inhibitors of Plasmodium falciparum (DD2) proliferation (Rep 2) (AID 743346). The settings on record: P. falciparum Dd2 in erythrocytes, SYBR Green DNA, 72 h; at 28.5 µM unless noted. In short, it runs like this: as §1
A general note: In qHTS, concentration-response curves come from the screen itself.

The nature of experiment [4]: High-throughput drug toxicity screening in the BPDCN cell line Gen2.2 (AID 1224824).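 Also: cells exposed to compounds for 48 h before reading.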 The settings on record: Gen2.2 BPDCN cells; at 45.8 µM (top of the series) unless noted. The method in brief: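 Gen2.2 cells, 500 per well in phenol red-free RPMI with 10% FBS, exposed to compounds 48 h at 37 C, 5% CO2; viability by CellTiter-Glo luminescence. Percent activity scaled to DMSO (100%) and 9.2 uM bortezomib final (0%).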

A short description of experiment [5]: High-throughput drug toxicity screening in the BPDCN cell line Cal-1 (AID 1224825). Conditions: Cal-1 BPDCN cell viability, qHTS; at 45.8 µM (top of the series) unless noted. In short, it runs like this:
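Viability of the BPDCN line Cal-1 is measured as ATP-based luminescence (CellTiter-Glo) following 48 h incubation with compounds. Percent activity uses DMSO-treated wells as 100% and 9.2 uM bortezomib as 0%.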

Experiment [6] is described as follows: qHTS assay for measurement of the activity of small molecule inhibitors on Zika virus induced Caspase-3 activity in human iPSC derived neural progenitor cells (hNPCs) (AID 1224857; active = well fitted curve in the direction sought with a large enough effect; an effect the other way counts as inactive or inconclusive; also: nearly all actives have a fitted effect of over 65% in size; also: potency is read from the fitted curve at half-maximal effect). The method in brief: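 Caspase-3/7 induction by a 6-hour ZIKV infection was quantified with a luminescent Caspase-Glo 3/7 reagent incubated 30 minutes at room temperature. Compounds were preincubated with hNPCs for 1 hour; inhibition was calculated against uninfected and infected control wells.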

Experiment [7] in a line: qHTS profiling of the MIPE4 collection as inhibitors of Plasmodium falciparum (HB3) proliferation (AID 743347).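 Also: plate controls were DMSO vehicle wells for no effect and artemisinin wells for full effect.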 Conditions: P. falciparum HB3 in erythrocytes, SYBR Green DNA, 72 h; at 28.5 µM unless noted. In short, it runs like this:
as §1

A short description of experiment [8]: qHTS assay for measurement of the activity of small molecule inhibitors on Zika virus induced Caspase-3 activity in human astrocytoma cells (AID 1224859; active = well fitted curve in the direction sought with a large enough effect; an effect the other way counts as inactive or inconclusive;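 also: plate controls were ZIKV-infected untreated cells for no effect and uninfected cells for full effect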). The method in brief: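 In SNB-19 cells plated at 250 cells/well and grown 16-20 h, compounds were applied 1 h before ZIKV (2 FFU/cell). Six hours later caspase-3/7 luminescence was recorded.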
Experiment [9] is described as follows: qHTS Screen of the MIPE 4.0 Collection Against Ewings Sarcoma (RDES) (AID 1259252; active = well fitted curve in the direction sought with a large enough effect; an effect the other way counts as inactive or inconclusive; also: nearly all actives have a fitted effect of over 35% in size; also: potency is read from the fitted curve at half-maximal effect). The method in brief:
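Here, cells in 5% FBS RPMI were exposed for two days (48 h) to compound dilutions added four hours after plating. ATP-based CellTiter-Glo luminescence measured viability, normalized to vehicle and no-cell blanks.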

Experiment [10] in a line: qHTS profiling for inhibitors of Plasmodium falciparum (DD2) proliferation (AID 743323). Conditions: lower = more inhibition; at 28.7 µM (top of the series). The method in brief:
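SYBR Green fluorescence (ex 485, em 535 nm) of lysed cultures gives parasite DNA content; wells normalized to artemisinin (0.29 uM) and DMSO controls. Infected red cells: 0.3% parasitemia, 2.5% hematocrit, 72 h, 37 C.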

A short description of experiment [11]: qHTS profiling for inhibitors of Plasmodium falciparum (HB3) proliferation (AID 743324; active = well fitted curve in the direction sought with a large enough effect; an effect the other way counts as inactive or inconclusive;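 also: 100% = DMSO vehicle wells and 0% = artemisinin-treated control wells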). Conditions: Plasmodium falciparum HB3 blood-stage proliferation; at 28.7 µM (top of the series). In short, it runs like this:
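SYBR Green fluorescence (485 ex/535 em) of lysed cultures, incubated overnight at room temperature in the dark, quantifies parasite DNA. Infected erythrocytes at 0.3% parasitemia and 2.5% hematocrit were exposed 72 h; values normalized to DMSO and 0.29 uM artemisinin controls.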

In experiment [12] the target is T1, Hexokinase-4 (Homo sapiens) + Glucokinase regulatory protein (Homo sapiens) (UniProt P35557+Q14397). Description: qHTS assay for inhibitors of recombinant human GCK-GKRP interaction: Diaphorase-coupled assay (AID 743205; active = well fitted curve in the direction sought with a large enough effect; an effect the other way counts as inactive or inconclusive). The method in brief:
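Compounds pre-incubated 20 min with substrate, then 10 nM GST-GCK with 10 nM FLAG-GKRP added. GCK activity coupled via G6PDH and diaphorase to resorufin (5 mM glucose, 0.4 mM ATP, 0.15 mM NADP+, pH 7.6), read kinetically over 30 minutes at Ex 525/Em 590 nm.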

In experiment [13] the target is T1, Hexokinase-4 (Homo sapiens) + Glucokinase regulatory protein (Homo sapiens). Description: qHTS assay for inhibitors of recombinant human GCK-GKRP interaction: ADP-Glo assay (AID 743206; active = well fitted curve in the direction sought with a large enough effect; an effect the other way counts as inactive or inconclusive;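 also: plate controls were DMSO plus enzyme for no effect and no enzyme for full effect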). The method in brief: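 Pin-transferred compounds meet a 15 nM GST-GCK/15 nM FLAG-GKRP/2 uM S6P mix (dispense concentrations). ATP is then added to 0.4 mM final with 5 mM glucose, and the reaction runs 60 min at room temperature. ADP is quantified luminescently.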

For experiment [14] the target is unchanged. The experiment in a line: qHTS assay for inhibitors of recombinant human GCK-GKRP interaction: HTRF assay (AID 743207; active = well fitted curve in the direction sought with a large enough effect; an effect the other way counts as inactive or inconclusive;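 also: 0% = DMSO with GCK present and -100% = DMSO wells lacking GCK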). The method in brief:
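HTRF binding of 5 nM GST-GCK and 5 nM FLAG-GKRP with 2 uM S6P in pH 7.1 Hepes buffer (MgCl2, KCl, DTT, Tween 20, BSA). Anti-FLAG XL665 and anti-GST donor added, 60 min at room temperature; 665/615 nm read, normalized to with- and without-GCK controls.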

T1 sequence (P35557 whole entry, looked up): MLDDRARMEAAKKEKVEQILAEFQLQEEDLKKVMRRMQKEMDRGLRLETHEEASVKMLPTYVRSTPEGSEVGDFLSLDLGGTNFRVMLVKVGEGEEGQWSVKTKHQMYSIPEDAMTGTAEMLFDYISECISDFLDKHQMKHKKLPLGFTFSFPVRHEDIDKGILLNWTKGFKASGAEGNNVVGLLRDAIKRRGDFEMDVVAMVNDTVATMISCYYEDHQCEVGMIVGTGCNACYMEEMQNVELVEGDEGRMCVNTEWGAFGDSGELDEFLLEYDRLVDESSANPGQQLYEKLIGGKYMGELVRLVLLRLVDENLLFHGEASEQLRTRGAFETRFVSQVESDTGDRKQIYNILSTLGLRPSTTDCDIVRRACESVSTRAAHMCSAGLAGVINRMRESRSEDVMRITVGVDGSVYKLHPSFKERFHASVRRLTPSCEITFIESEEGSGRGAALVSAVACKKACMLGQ
T1 sequence (Q14397 whole entry, looked up): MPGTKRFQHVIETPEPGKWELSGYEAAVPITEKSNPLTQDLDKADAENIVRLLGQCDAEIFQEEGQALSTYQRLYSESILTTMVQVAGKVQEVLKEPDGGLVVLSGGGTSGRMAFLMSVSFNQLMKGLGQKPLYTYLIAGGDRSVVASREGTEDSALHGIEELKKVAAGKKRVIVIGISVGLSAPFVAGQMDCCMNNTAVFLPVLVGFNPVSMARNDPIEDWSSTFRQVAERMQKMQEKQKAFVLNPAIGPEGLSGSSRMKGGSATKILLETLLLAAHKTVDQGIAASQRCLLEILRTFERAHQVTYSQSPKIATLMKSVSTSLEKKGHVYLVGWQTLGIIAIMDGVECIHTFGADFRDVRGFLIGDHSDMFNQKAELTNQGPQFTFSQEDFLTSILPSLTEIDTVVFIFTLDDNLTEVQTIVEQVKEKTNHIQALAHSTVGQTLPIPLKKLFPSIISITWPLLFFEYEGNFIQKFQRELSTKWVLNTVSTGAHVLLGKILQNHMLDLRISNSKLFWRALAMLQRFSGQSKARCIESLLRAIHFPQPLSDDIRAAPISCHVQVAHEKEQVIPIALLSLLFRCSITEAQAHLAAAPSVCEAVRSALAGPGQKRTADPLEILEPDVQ

In experiment [1], `C[C@H](NC(=O)C(=O)Nc1ccccc1C(C)(C)C)C(=O)N[C@@H](CC(=O)O)C(=O)COc1c(F)c(F)cc(F)c1F` had a parasite growth, % of DMSO control of 73.8%. For the same molecule, the parasite growth remaining, % of DMSO control (lower = more inhibition) in experiment [2] was determined as 107%. Further, in experiment [3], the parasite growth, % of control (lower = inhibition) is 49.8%. Besides, the cell viability, % of control (lower = more cytotoxic) in experiment [4] amounted to 200%. The viability (% of control) in experiment [5] was found to be 8.98%. Besides, in experiment [6], the Potency was 2.35 µM (active).
For the molecule `O=C(O)c1ccccc1C(=O)Nc1ccc(-c2ccccc2)cc1`, in [2], the parasite growth remaining, % of DMSO control (lower = more inhibition) turned out to be 104%. Also, in experiment [4], the cell viability, % of control (lower = more cytotoxic) amounted to 156%. Also, the viability (% of control) in [5] was determined as 111%. The Potency result in experiment [6] is “inactive”.
As for `CCCCCNC(=O)N1CCC(CN(Cc2ccc(Cl)cc2)Cc2ccc([N+](=O)[O-])s2)C1` (configuration not stated), the parasite growth, % of DMSO control in [1] was found to be 60.8%. The parasite growth remaining, % of DMSO control (lower = more inhibition) in experiment [2] was 25.2%. Further, the parasite growth, % of control (lower = inhibition) in [3] turned out to be 30.3%. In addition, the growth, % of control in experiment [7] turned out to be 55.8%. Also, in experiment [4], the cell viability, % of control (lower = more cytotoxic) is 15.7%. Also, the viability (% of control) in experiment [5] is 44.4%. Also, the Potency result in [8] was “inactive”. Also, the Potency in [9] is 20.9 µM (active).
`O=C1c2ccccc2-[n+]2ccc3c([nH]c4ccccc43)c21` displayed a parasite growth, % of DMSO control in experiment [1] of 16.3%. The parasite growth remaining, % of DMSO control (lower = more inhibition) in experiment [2] worked out at 7.19%. Also, in experiment [3], the parasite growth, % of control (lower = inhibition) is 16.6%. In [7], this molecule returned a growth, % of control of 4.72%. In addition, in experiment [4], the cell viability, % of control (lower = more cytotoxic) is 5.04%. Also, in experiment [5], the viability (% of control) turned out to be 3.57%. In addition, in [6], the Potency was 1.05 µM (active).
`NC(CO)(CO)CCc1ccc(Sc2cccc(OCc3ccccc3)c2)cc1Cl` had an activity, percent of control in experiment [10] of 1.55%. The remaining proliferation (% of control), lower = more inhibition in experiment [11] is -1.39%. Also, in experiment [1], the parasite growth, % of DMSO control amounted to 4.87%. In [2], the parasite growth remaining, % of DMSO control (lower = more inhibition) came to 8.96%. Further, in experiment [3], the parasite growth, % of control (lower = inhibition) stood at 15.3%. For the same molecule, in [4], the cell viability, % of control (lower = more cytotoxic) came out at 7.64%. Moreover, in [5], the viability (% of control) came to 5.26%. Also, the Potency result in experiment [6] was “inactive”.
As to `CCCCCN(C)CCC(O)(P(=O)(O)O)P(=O)(O)O`, the result in experiment [12], in experiment [13] and in [14] was inactive. This molecule registered a parasite growth, % of DMSO control in experiment [1] of 92.2%. The parasite growth remaining, % of DMSO control (lower = more inhibition) in [2] was 92.9%. Moreover, the parasite growth, % of control (lower = inhibition) in experiment [3] turned out to be 114%. This molecule returned a growth, % of control in experiment [7] of 90.7%. The cell viability, % of control (lower = more cytotoxic) in [4] turned out to be 125%. In addition, the viability (% of control) in experiment [5] is 102%. Moreover, the Potency result in experiment [8] and in [9] was “inactive” in each case.
`COc1ccc(-c2coc3cc(O)ccc3c2=O)cc1` displayed a parasite growth, % of DMSO control in experiment [1] of 65.1%. In experiment [2], the parasite growth remaining, % of DMSO control (lower = more inhibition) amounted to 8.21%. The parasite growth, % of control (lower = inhibition) in [3] amounted to 96.3%. Also, the growth, % of control in experiment [7] was determined as 92.8%. Besides, the cell viability, % of control (lower = more cytotoxic) in [4] came to 191%. Further, the viability (% of control) in experiment [5] came out at 109%. The Potency in experiment [6] was 18.7 µM (active).
Molecule `NC[C@@H]1O[C@@H](O[C@H]2[C@@H](O)[C@H](O[C@@H]3[C@@H](O)[C@@H](N)C[C@H](N)[C@H]3O[C@H]3O[C@H](CN)[C@@H](O)[C@@H](O)[C@H]3N)O[C@H]2CO)[C@H](N)[C@@H](O)[C@@H]1O` came in with a parasite growth, % of DMSO control in experiment [1] of 88%. For the same molecule, the parasite growth remaining, % of DMSO control (lower = more inhibition) in experiment [2] was 92.7%. For the same molecule, the parasite growth, % of control (lower = inhibition) in experiment [3] came out at 90%. Besides, the cell viability, % of control (lower = more cytotoxic) in [4] was 134%. In addition, the viability (% of control) in [5] came to 147%. Besides, the Potency result in experiment [6] was “inactive”.
Turning to `Nc1ncnc2ccccc12`, the parasite growth, % of DMSO control in experiment [1] came to 84.9%. The parasite growth remaining, % of DMSO control (lower = more inhibition) in experiment [2] came to 98.4%. For the same molecule, the parasite growth, % of control (lower = inhibition) in [3] was 82.3%. This molecule displayed a growth, % of control in experiment [7] of 77%. Also, in experiment [4], the cell viability, % of control (lower = more cytotoxic) amounted to 145%. Moreover, the viability (% of control) in [5] was 100%. The Potency result in experiment [6] is “inactive”.
In [1], `O=C1C[C@@H](c2ccc(O)cc2)Oc2cc(O)cc(O)c21` showed a parasite growth, % of DMSO control of 20%. Moreover, the growth, % of control in experiment [7] was 5.63%. Further, in experiment [4], the cell viability, % of control (lower = more cytotoxic) was determined as 70.3%. Further, in experiment [5], the viability (% of control) worked out at 103%. In experiment [6], the Potency is 18.7 µM (active).
Turning to `CC(C)(C)OC(=O)N[C@H]1CCCCCC=C[C@@H]2C[C@@]2(C(=O)NS(=O)(=O)C2CC2)NC(=O)[C@@H]2C[C@@H](OC(=O)N3Cc4cccc(F)c4C3)CN2C1=O`, the parasite growth, % of DMSO control in [1] worked out at 11.7%. The parasite growth remaining, % of DMSO control (lower = more inhibition) in experiment [2] came out at 40.6%. In [3], the parasite growth, % of control (lower = inhibition) amounted to 10.1%. Moreover, the cell viability, % of control (lower = more cytotoxic) in experiment [4] is 46.5%. Further, the viability (% of control) in experiment [5] is 99.3%. For the same molecule, the Potency entry in [6] is “inactive”.
Molecule `NC(=O)NN=Cc1ccc([N+](=O)[O-])o1` gave a parasite growth, % of DMSO control in [1] of 13.6%. Besides, in experiment [2], the parasite growth remaining, % of DMSO control (lower = more inhibition) came to 48.9%. For the same molecule, the parasite growth, % of control (lower = inhibition) in experiment [3] was found to be 14.3%. The molecule further displayed a growth, % of control in [7] of 13.3%. Also, in [4], the cell viability, % of control (lower = more cytotoxic) amounted to 172%. Further, the viability (% of control) in experiment [5] amounted to 72.8%. Further, in experiment [6], the Potency result is “inactive”.
